Measurements taken from PubChem BioAssay (NCI).
This is part of a sample that, as a whole, favours compounds with a hit. Of some 79,000 tested, about 15% had one in any assay. Rule as the data show it: active = growth inhibition above about 70%; inactive = the rest.

What was measured:
[1] = NCI Yeast Anticancer Drug Screen. Data for the rad50 strain (AID 155);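 also: 0% = growth of vehicle-only cultures of the same strain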; settings: S. cerevisiae rad50 strain growth inhibition; at 50.0 µM; hits give high values
How it was run: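 Inhibition values express reduced yeast growth in compound-treated cultures relative to vehicle-treated controls.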

[2] = NCI Yeast Anticancer Drug Screen. Data for the mec2-1 strain (AID 157); settings: S. cerevisiae mec2-1 strain, at 50.0 µM, hits give high values
How it was run: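 Mutant yeast (mec2-1) grown with compound; growth inhibition relative to vehicle control reported.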

[3] = NCI Yeast Anticancer Drug Screen. Data for the sgs1 mgt1 strain (AID 161);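 also: 0% = growth of cultures given vehicle only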; settings: S. cerevisiae sgs1 mgt1 strain, at 50.0 µM, hits give high values
How it was run: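 Yeast cells carrying a defined DNA-repair defect were exposed to test compounds. Growth inhibition was measured relative to vehicle-treated controls.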

[4] = NCI Yeast Anticancer Drug Screen. Data for the cln2 rad14 strain (AID 165);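 also: 0% = growth equal to vehicle treated cultures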; settings: S. cerevisiae cln2 rad14 strain, at 50.0 µM, hits give high values
How it was run: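 Readout is yeast growth inhibition versus vehicle-treated controls, using a strain with cln2 and rad14 alterations exposed to compound.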

[5] = NCI Yeast Anticancer Drug Screen. Data for the bub3 strain (AID 167); settings: S. cerevisiae bub3 mutant strain, at 50.0 µM, hits give high values
How it was run: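 Steps: expose the mutant yeast strain to compound; grow alongside vehicle-treated cultures; measure growth; express inhibition against the vehicle cultures.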

[6] = NCI Yeast Anticancer Drug Screen. Data for the mlh1 rad18 strain (AID 175); settings: S. cerevisiae mlh1 rad18 strain growth inhibition; at 50.0 µM; hits give high values
How it was run: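 Genetically defined yeast (DNA repair-deficient) exposed to compounds; growth inhibition determined relative to vehicle.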

Measured: growth inhibition

O=C(C/C(=N\NC(=O)C[n+]1ccccc1)C(=O)Nc1nc2ccc([N+](=O)[O-])cc2s1)CC(c1ccccc1)c1c(O)c2ccccc2oc1=O (stereo not given)
inactive: [1] 3.65% | [2] -15% | [3] -17.2% | [4] 1.6% | [5] 7.3% | [6] -4.85%

CC(=O)C(CCC(=O)O)(CCC(=O)O)c1ccccc1
inactive: [1] 2% | [2] 21.6% | [3] 5.3% | [4] -49.4% | [5] 13.7% | [6] 20.2%

C/C(=C(/O)c1ccc(Cl)cc1)c1nc2cc(Cl)cc([N+](=O)[O-])c2[nH]c1=O
inactive: [1] 37% | [2] 43.3% | [3] 24.6% | [4] -4.55% | [5] 18.9% | [6] 53.5%

CCOC(=O)CNCc1cccc(Cl)c1
inactive: [1] 5.15% | [2] 28.4% | [3] 15.4% | [4] -0.8% | [5] 28.1% | [6] 24.2%

Nc1cc(Cl)nc(N)n1
inactive: [1] -12.2% | [2] -16.4% | [3] 9.9% | [4] 0.1% | [5] -5.4% | [6] 17.6%

O=C(On1nnc2ccccc2c1=O)c1ccccc1
inactive: [1] 29.7% | [2] 20.4% | [3] 22.8% | [4] -7.25% | [5] -3.25% | [6] 12.8%

CC(=O)C1C(=O)C(=O)N(c2ccc([N+](=O)[O-])cc2Cl)C1=O (stereo not given)
inactive: [1] -45.9% | [2] -35.8% | [3] 2.95% | [4] 2.95% | [5] -3.55% | [6] -33.2%

CCCCCCCCCCCCS(=O)(=O)N/N=C(\c1ccccc1Cl)N1CCOCC1
inactive: [1] 48.2% | [2] 33.5% | [3] 45.9% | [4] 48.2% | [5] 55.8% | [6] 51.2%

N#CC1(C(c2cccc3ccccc23)c2cccc3ccc4ccccc4c23)CC(=O)OC1=O (stereo not given)
inactive: [1] 5.25% | [2] -11.4% | [3] 14.1% | [4] 12.1% | [5] -2.55% | [6] 9.65%

O=C(Nc1ccccc1O)c1ccc([N+](=O)[O-])cc1
inactive: [1] 2.2% | [2] 34.4% | [3] -4.4% | [4] -15.6% | [5] 20.4% | [6] 19.1%

Cc1c(C(=O)Nc2ccc(Cl)c(C(F)(F)F)c2)oc2cc(O)ccc2/c1=N\NC(N)=S
inactive: [1] -12.3% | [2] -14.4% | [3] -23.6% | [4] -7.85% | [5] -7.35% | [6] -17.4%

CC(C)CCC[C@@H](C)[C@H]1CC[C@H]2[C@@H]3CC=C4C[C@@H](OC(=O)c5cccc6c(=O)c7ccccc7[nH]c56)CC[C@]4(C)[C@H]3CC[C@]12C
inactive: [1] 12.8% | [2] 16.1% | [3] 3.3% | [4] -4.95% | [5] -3.8% | [6] -28.9%

CN1CCN(C(=S)N(C(=O)c2ccco2)c2ccccc2)CC1
inactive: [1] -57.8% | [2] -44.3% | [3] -22.6% | [4] -2.4% | [5] -0.1% | [6] -37.9%

CN1CCC(c2ccccc2)(c2ccccc2)OC1c1ccccc1 (stereo not given)
inactive: [1] 1.65% | [2] -12.2% | [3] -7.85% | [4] 1.35% | [5] 8.85% | [6] -18.2%

COc1cc(C2OCC3C(c4ccc(O)c(OC)c4)OCC23)ccc1O (stereo not given)
inactive: [1] 6% | [2] -20.4% | [3] 10.9% | [4] 23.4% | [5] 0.2% | [6] 14.6%

COC(=O)C(C(=O)C(=O)Nc1ccc(C)cc1C)c1nc2ccc([N+](=O)[O-])cc2[nH]c1=O (stereo not given)
inactive: [1] 9.05% | [2] -1.7% | [3] 4.05% | [4] 7.95% | [5] 4.2% | [6] 6.65%

CCc1cccc(NC(=O)c2cc(/C=C/c3ccccc3)[nH]c(=S)n2)c1
inactive: [1] -15.9% | [2] -19.4% | [3] 6.95% | [4] -1.85% | [5] -6.85% | [6] -12.1%

N#CC(CN1CCOCC1)[N+](=O)[O-] (stereo not given)
inactive: [1] -2.2% | [2] -4.6% | [3] -14.2% | [4] -24.6% | [5] 16.6% | [6] -13.6%

c1ccc2nc(N3CCCC3)c(N3CCCC3)nc2c1
inactive: [1] -8.75% | [2] -12.6% | [3] -10.7% | [4] -21.4% | [5] 57.8% | [6] -4.85%

O=C1C(c2ccccc2)=C(c2ccccc2)C(c2ccc(Cc3ccc(C4=C(c5ccccc5)C(=O)C(c5ccccc5)=C4c4ccccc4)cc3)cc2)=C1c1ccccc1
inactive: [1] 20.1% | [2] 32.4% | [3] 16.8% | [4] 14.6% | [5] 15.1% | [6] 26.6%

C1=CCC(C(Cc2ccccc2)N2CCCCC2)CC1 (stereo not given)
inactive: [1] 15.8% | [2] 1% | [3] 23.9% | [4] -27.4% | [5] 11.2% | [6] 24.1%

CCOC(=O)Cn1c(=O)c2nc(SC)sc2n(-c2ccccc2)c1=O
inactive: [1] -19.9% | [2] 10.8% | [3] -37.1% | [4] 6.9% | [5] -1.45% | [6] 9.4%

c1cnc(NC(Nc2ncccn2)c2ccco2)nc1
inactive: [1] -6.5% | [2] -8.9% | [3] -5.55% | [4] -21.9% | [5] -12.2% | [6] -10.4%

CCCc1c(N)nc(N)nc1N
inactive: [1] 3.4% | [2] 2.05% | [3] -5.7% | [4] -48.6% | [5] 7.4% | [6] -7.65%

COC(=O)/C(=C/C=C/c1ccccc1)N=[N+]=[N-]
inactive: [1] -20.5% | [2] 7.5% | [3] -12% | [4] -11.6% | [5] 3.2% | [6] -10.1%

O=C1CN(CCCCl)CC(=O)N2Cc3ccccc3CN12
inactive: [1] -9.05% | [2] 5.3% | [3] -15.7% | [4] -10.1% | [5] -3.7% | [6] -20.1%

CC(O)C(O)C(O)C(O)C(/C=N/Nc1ccccc1)=N/Nc1ccccc1 (stereo not given)
inactive: [1] 3.75% | [2] -14% | [3] 8.1% | [4] -9.95% | [5] 0.25% | [6] 22.8%

c1ccc2c(c1)Nc1nc3ccccc3nc1N2
inactive: [1] -40% | [2] -5.7% | [3] -33.8% | [4] 15.8% | [5] -8% | [6] 16.9%

O=[N+]([O-])c1ccc(OCc2ccccc2)c(Cl)c1
inactive: [1] -4.2% | [2] 17.1% | [3] 25.9% | [4] -13.8% | [5] 46.3% | [6] 30.4%

COc1cccc(-c2nc(-c3cnccn3)n(C3OC(CO)C(O)C3O)n2)c1 (stereo not given)
inactive: [1] -16.4% | [2] -22.4% | [3] -12.8% | [4] 11.6% | [5] -45% | [6] -22.6%

C[N+](C)(C)/N=C1\CC2CCC1C2 (stereo not given)
inactive: [1] 18.3% | [2] -4.5% | [3] -5.55% | [4] 4.75% | [5] 1.9% | [6] 23.1%

Cc1ccc(Cl)cc1NC(=O)Oc1ccccc1C(=O)OCc1ccccc1
inactive: [1] -31.9% | [2] -1.55% | [3] 18.5% | [4] -37.3% | [5] 20.2% | [6] 19.9%

Cc1cccc(NC(=S)N(CCC#N)C2CCCCC2)c1
inactive: [1] 1.6% | [2] -2.85% | [3] 14.8% | [4] 7% | [5] 18.6% | [6] 9.85%

C/C(=C/C(=O)O)c1ccccc1
inactive: [1] 10.7% | [2] -14.4% | [3] 2.2% | [4] -19.6% | [5] -15.3% | [6] -1.95%

CC1(C)CC(=O)C2=C(SC3=C(C2)C(=O)CC(C)(C)S3)S1
inactive: [1] -5.75% | [2] -2.5% | [3] 2.8% | [4] -7.25% | [5] -9.85% | [6] -3.3%

CC[n+]1c(C)sc2cc(Cl)c(-c3ccccc3)cc21
inactive: [1] 23.4% | [2] 17.2% | [3] 30.4% | [4] -6.25% | [5] -3.25% | [6] 34.1%

COC(=O)C(NC(=O)C(C)N1C(=O)CCC(NS(=O)(=O)c2ccc(C)cc2)C1=O)C(C)C (stereo not given)
inactive: [1] 30.1% | [2] 8% | [3] 9.4% | [4] 1.05% | [5] 3.55% | [6] 15.8%

O=CCCc1ccccc1
inactive: [1] 31.6% | [2] -22.1% | [3] -22.2% | [4] -29.6% | [5] 22% | [6] 56.1%

N#CC1C(=O)NC(=S)NC1c1ccc(Cl)c(Cl)c1 (stereo not given)
inactive: [1] -3.15% | [2] -16.9% | [3] -25.9% | [4] -19.6% | [5] -13.8% | [6] -5.25%

COC1OCC(NC(=O)CNC(=O)CCCCCCCCCCCCC(C)C)C(O)C1O (stereo not given)
inactive: [1] 16.2% | [2] 5.55% | [3] 8.75% | [4] 32.5% | [5] -8.1% | [6] 18.6%
